Screens as filed in PubChem BioAssay.
p53 reactivation: re-activators of mutant p53; H1299 p53-A138V BP100-luciferase reporter, luminescence, 24 h; Potency, µM (titrated, usually from 92.2 µM), inactives show at the top dose activity change, positive = activation, usual class: activators; actives 0.063% (n = 320,000); further: % of control where 0% means no effect; nearly all actives have a fitted effect of over 45% in size
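H1299 (p53-null), stable ts p53-A138V + BP100-Luc; 1000 cells/well, Opti-MEM/10% FBS; cpd 4 pt, 1:5; 24 h, 37 deg C, 5% CO2; detection reagent 10 min RT; luminescence.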
ELG1 DNA repair: ELG1-dependent DNA repair inhibition. actives 2.3% (n = 330,000). HEK293T ELG1-luciferase reporter, luminescence, 16 h; DNA damage induced by 5-fluorouridine. Potency, µM (highest dose often 46.1 µM), for inactives: top-dose activity change, negative = inhibition, actives largely listed as inhibitors. AID 504467; further: on the % scale 0 is the no-effect control and ±100 the full control effect; nearly all actives have a fitted effect of over 55% in size
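In this reporter screen, reduction of luminescence relative to DMSO vehicle indicated activity. Compounds and 5-fluorouridine were added together to 2,000 cells per well, incubated for 16 hr at 37 °C, then developed with ONE-Glo.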
MCF10A rerep: inducers of DNA re-replication in MCF 10A breast cells. MCF 10A DNA re-replication, Hoechst nuclear intensity, 48 h. Potency, µM (highest dose often 46.1 µM), for the others: at the highest dose activity, positive = re-replication, usual class: activators. actives 2.9% (n = 350,000). AID 624296; further: % of control where 0% means no effect; nearly all actives have a fitted effect of over 50% in size
AT treatment: candidate therapy for ataxia-telangiectasia; actives 0.19% (n = 320,000); F2112 A-T fibroblasts, KAP-1 phosphorylation AlphaLISA; neocarzinostatin DNA damage 30 min before lysis; Potency, µM (top dose mostly 57.5 µM), for the others: at the top dose activation, most hits filed as activators; AID 485349; further: % of control where 0% means no effect; nearly all actives have a fitted effect of over 45% in size
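hTERT-immortalized A-T patient fibroblasts (F2112), 500 cells/well in OPTI-MEM, 1% FBS, got compounds for 60 min, then NCS for 30 min at 37C. Lysates were then assayed for phospho-KAP-1 by AlphaLISA (anti-pKAP1 donor, anti-KAP1 acceptor beads), 6 hr at 25C.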
SW480 rerep: inducers of DNA re-replication in SW480 colon cancer cells; SW480 DNA re-replication, Hoechst DNA content imaging, 48 h; Potency, µM (highest dose often 46.1 µM), without a hit: at the highest dose re-replication activation, actives largely listed as activators; actives 1.8% (n = 340,000); AID 624297; further: % of control where 0% means no effect; nearly all actives have a fitted effect of over 55% in size
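SW480 cells exposed to compounds for 48 hr at 37 C, 5% CO2, then Hoechst-stained 40 min. Nuclear DNA content imaged by fluorescence scanning (405 nm excitation, 500-530 nm emission); re-replication scored as increased high-intensity nuclei.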
ELG1 genotox: genotoxicity induction in ELG1-luciferase HEK293T cells; Potency, µM (top dose mostly 46 µM), for the others: top-dose activity change, positive = activation, most hits filed as activators; actives 1.3% (n = 330,000); HEK293T ELG1-luciferase reporter, luminescence, 16 h; further: % of control where 0% means no effect; nearly all actives have a fitted effect of over 60% in size
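Screening used a luciferase reporter fused to human ELG1 in HEK293T cells. Luminescence was read on a CCD plate imager after 16 hr exposure and 30 min ONE-Glo incubation.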
Numbers without * were called inactive; u = inconclusive; x = no result shown; [ ] = dose if it differs, or a comment. Sampled rows, rich in hits. Any-hit rate of the full collection: about 7.1%. The call rests on the fitted dose curve; in most records, active means well fitted curve in the direction sought with a large enough effect; inconclusive means small, poorly fitted or top-dose-only effect, or another doubt; inactive means no such curve, though single readings can be large; an effect the other way counts as inactive or inconclusive. Potency means the concentration at half of the fitted maximal effect.

SMILES	p53 reactivation	ELG1 DNA repair	MCF10A rerep	AT treatment	SW480 rerep	ELG1 genotox
CCC(C)c1ccc(NC(=O)c2ccco2)cc1 (stereo unspecified)	x	u	-4%	-7%	0%	0.58µM*
CC(Sc1nnnn1C)C(=O)NC1CCCC1 (stereo unspecified)	2%	12%	0%	20%	0%	3%
CCC(C)(CCNC(=O)Cc1ccccc1)c1ccccc1OC (stereo unspecified)	-3%	u	0%	9%	-15%	-3%
COc1ccc(CCNC(=O)c2c(C)nc3ccccn23)cc1	-1%	u	-1%	3%	0%	-7%
CC(C)(C)C(=O)Oc1ccc2cc(-c3ccc4ccccc4n3)c(=O)oc2c1	u	u	6.5µM*	1%	23µM*	u
COc1ccc(C(=O)OCC(=O)N(C)C2CCS(=O)(=O)C2)cc1Br (stereo unspecified)	1%	u	6%	-3%	-16%	6%
Cc1ccc(CNC(=O)C2CCC(CNc3nc(=S)[nH]c4ccccc34)CC2)cc1 (stereo unspecified)	0%	-16%	23µM*	4%	14%	10%
COc1ccc(N2CCN(Cc3nc4scc(-c5ccccc5)c4c(=O)[nH]3)CC2)cc1	-9%	u	23%	1%	-1%	-3%
COc1cc(NC(=O)c2cccc3c2C(=O)N(Cc2cccnc2)C3)cc(OC)c1OC	-5%	9.2µM*	14%	8%	1%	0%
C/C(=N\NC(=S)Nc1cccc(C)c1)c1cc2ccccc2o1	26%	0%	14µM*	-5%	13%	-9%
COc1cc(/C=C(\C#N)c2nc3ccc(C)cc3[nH]2)cc([N+](=O)[O-])c1O	7%	u	0%	-4%	u	u
C[C@H](CO)N1C[C@H](C)[C@@H](CN(C)C(=O)Nc2ccc3c(c2)OCO3)Oc2c(NC(=O)Nc3ccccc3)cccc2C1=O	5%	6.5µM*	11%	3%	23%	-5%
O=C(COC(=O)c1ccccc1Br)Nc1cccnc1Cl	4%	-20%	-2%	2%	-3%	4%
CN(Cc1ccccc1)C(=O)COC(=O)c1ccc(=O)n(Cc2ccccc2)n1	-1%	8%	-2%	-3%	3%	0%
O=c1[nH]c(CN2CCN(c3ccccc3)CC2)nc2scc(-c3ccccc3)c12	17%	-17%	5.2µM*	2%	u	-11%
COc1ccccc1OCCn1cc(/C=N/NC(=O)c2ccncc2)c2ccccc21	-2%	-27%	18%	32%	-2%	-2%
CC(CCc1ccccc1)NC(=O)c1ccccc1 (stereo unspecified)	-7%	14%	-2%	-3%	-8%	3%
COc1cc(/C=C/c2nnc3c4ccccc4ncn23)cc(OC)c1OC	0%	6.5µM*	u	1%	-10%	-6%
O=C(NC1CC2CCCC(C1)N2CC(=O)N1CCCc2ccccc21)C1CCCCC1 (stereo unspecified)	-1%	0%	2%	2%	7%	-4%
CCc1ccc(NC(=O)CSc2nc3n[nH]c(C)c3c(=N)n2-c2cccc(OC)c2)cc1	0%	10µM*	u	1%	20%	3%
O=C1N[C@H](Cc2ccccc2)COC(=O)[C@H](Cc2ccc(F)cc2)C/C=C\C[C@@H]1CC(=O)N(CCO)Cc1ccccc1	7%	u	11%	-8%	12%	-8%
COCCOC(=O)c1c(C)oc2ccc(NS(=O)(=O)c3ccc(C)cc3)cc12	-4%	-24%	16µM*	-7%	-9%	-4%
O=C(COC(=O)COc1ccc(Br)cc1)Nc1ccc2c(c1)OCCO2	-1%	12%	8%	15%	0%	0%
COc1ccc(C(=O)NCCSc2ccccc2)cc1	u	u	u	4%	-1%	2.6µM*
